ssDAF-12 act: S. stercoralis DAF-12 nuclear receptor activators, primary screen, cell-based, luminescence, HEK293, GRIP1 co-expression, lit1-tk-luc. Nuclear hormone receptor DAF-12 (Strongyloides stercoralis). activation, % at 6.8 µM. AID 652126, 2013. HEK293 ssDAF-12/GRIP1 lit1-tk-luc reporter; % of 3 µM dafachronic acid response. hit rate 1% among 370,000;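 active = activation above the mean over all tested compounds plus 3 SD, cut at about 0.9% in these data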;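 also: 0% = DMSO-only wells and 100% = 3 µM delta7-dafachronic acid wells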
hcDAF12 agonist: H. contortus DAF-12 nuclear receptor activators, primary screen, cell-based, luminescence, HEK293, lit1-tk-luc reporter. hit rate 1.4% among 370,000. activation, % at 6.8 µM. HEK293 hcDAF-12 lit1-tk-luc reporter; 0% DMSO, 100% Δ7-dafachronic acid;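 active = activation above the mean of all tested compounds plus 3 SD, cut at about 5.5% in these data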;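 also: 100% = response to 3 µM Δ7-dafachronic acid high control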
SMARCA2 act: SMARCA2 (BRM) function activators, primary screen, cell-based, luminescence, high throughput | AID 652017, 2013 | hit rate 1% among 370,000 | activation, % at 9.1 µM | MG213 cells, MMTV-luciferase reporter, dexamethasone, overnight; in the data active = activation above about 7.8%;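 also: 0% = vehicle wells and 100% = reference activator wells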
hgDAF12 agonist: H. glycines DAF-12 receptor agonists, primary screen, cell-based, luminescence, HEK293, GAL4 fusion, UAS-luciferase | AID 687014, 2013 | hit rate 1.8% among 370,000 | Nuclear hormone receptor DAF-12 (Heterodera glycines), GAL4 fusion | HEK293 GAL4-hgDAF12 UAS-luciferase reporter, agonist luminescence; normalized to butyrate control | activation, % at 6.8 µM;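 active = activation above a cutoff set at the mean of all screened compounds plus 3 SD, cut at about 10% in these data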;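 also: 0% = DMSO wells and 100% = sodium butyrate wells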
DAX1 inh-1: DAX1 (NR0B1) inhibitors on StAR promoter, primary screen, cell-based, luminescence, SF-1 (NR5A1), full-length DAX-1; HEK293T StAR-luciferase reporter, SF-1/DAX-1 repression relief; inhibition, % at 6.8 µM; hit rate 1.1% among 370,000;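 active = inhibition above the mean over all tested compounds plus 3 SD, cut at about 3.6% in these data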;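 also: 0% = DAX-1 cells with DMSO and 100% = cells lacking DAX-1 with DMSO; higher inhibition means more luminescence from relief of DAX-1 repression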
DAX1 inh-2: DAX1 (NR0B1) inhibitors, primary screen, cell-based, HEK293, Gal4-DAX1, luciferase luminescence; HEK293 Gal4-DAX1 luciferase reporter; inhibition, % at 6.75 µM; Nuclear receptor subfamily 0 group B member 1 (Homo sapiens), P51843; AID 504766, 2011; hit rate 0.99% among 340,000;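 active = inhibition above the mean over all tested compounds plus 3 SD, cut at about 4.2% in these data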;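 also: 0% = DAX1-transfected cells with DMSO and 100% = empty-vector control cells with DMSO; inhibition shows as a rise in luminescence from relieved DAX1 repression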
Target sequence (P51843 207-470 limits assumed): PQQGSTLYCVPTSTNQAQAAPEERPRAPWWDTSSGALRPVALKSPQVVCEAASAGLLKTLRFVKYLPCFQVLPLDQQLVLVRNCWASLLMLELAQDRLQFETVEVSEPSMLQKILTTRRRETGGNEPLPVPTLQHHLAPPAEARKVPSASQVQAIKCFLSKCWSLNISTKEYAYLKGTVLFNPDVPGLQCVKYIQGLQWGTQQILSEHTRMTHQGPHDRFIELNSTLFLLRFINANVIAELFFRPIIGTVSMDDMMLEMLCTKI
SMARCA2 act conf: SMARCA2 (BRM) function activators, confirmation, cell-based, luminescence, triplicate; shares compounds with SMARCA2 act; MG213 cells, MMTV-luciferase with dexamethasone, overnight; MG213 cells expressing E1A, Rb sequestered; DMSO wells 0%, reference activator 100%; activation, % at 9.1 µM; hit rate 30% among 3,500;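 active = activation above its plate's cutoff, the mean activation of tested wells plus 3 SD, cut at about 7.9% in these data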
GAL4-VP16 Luc: GAL4-VP16 luciferase reporter activation, counter-screen for SMARCA2 (BRM) activator project, cell-based, pG5luc, luminescence, high throughput; shares compounds with SMARCA2 act; HEK293 GAL4-VP16 pG5luc reporter; scaled: DMSO wells 0%, SAHA wells 100%; activation, % at 9.1 µM; hit rate 41% among 3,500;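 active = activation above the solvent-only control well mean plus 3 SD, averaged across control plates, cut at about 5.2% in these data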
Active calls of the source: *; x = no result shown. An excerpt weighted towards active compounds, which were near 4.8% of everything screened.

SMILES | ssDAF-12 act | hcDAF12 agonist | SMARCA2 act | hgDAF12 agonist | DAX1 inh-1 | DAX1 inh-2 | SMARCA2 act conf | GAL4-VP16 Luc
O=C(N/N=C/c1c[nH]c2ccc(Br)cc12)C1CC1 | -1 | -1 | -2 | 0 | 0 | 0 | x | x
CCOc1ccc2nc(NC(=O)CSc3cn[nH]n3)sc2c1 | 1 | 3 | 12* | 10 | 1 | 1 | 8.2* | 13*
C=CCn1c(SCC(=O)NC2CCCCC2)nnc1-c1ccccn1 | -1 | 0 | -5 | -1 | -1 | -1 | x | x
CC1(C(=O)NCCN2CCOCC2)C=CC2(CCCCC2)N1C(=O)c1ccccc1 (configuration not stated) | -1 | 1 | 8.7* | 4 | 0 | 1 | 3 | 2
CC(C)=CC(=O)Nc1nnc(-c2ccccc2)s1 | 0 | 2 | 16* | 9 | 3 | 3 | 5 | 7.8*
Cc1ccc(C(=O)NNC(=O)Cc2cccs2)cc1 | 1 | 4 | 9.1* | 2 | 1 | 0 | 3 | 2
CC(C)(C)SCCNC(=O)/C=C/c1ccccc1 | -1 | 0 | 8.1* | 2 | 1 | x | 6 | 5
Cc1ccc(Nc2cccccc2=O)cc1 | -1 | 1 | 9.3* | 7 | 3 | 3 | 7 | 8.4*
Cc1cc(C)cc(C(=O)NCC(=O)OCC(=O)N2CCCC2)c1 | -1 | 0 | 8.5* | 2 | 0 | 1 | 0 | 1
Cn1cc(Br)c(C(=O)Nc2c(F)c(F)c(F)c(F)c2F)n1 | -2 | -1 | -1 | -2 | 1 | -1 | x | x
CCOc1ccc(NC(=S)N(CCc2c(C)[nH]c3ccc(C)cc23)Cc2cccnc2)cc1 | -1 | 0 | -3 | 2 | 0 | 0 | x | x
O=C(CSc1oc(-c2ccc(F)cc2)nc1S(=O)(=O)c1ccccc1)NCC1CCCO1 (configuration not stated) | -1 | 0 | 8.2* | 0 | -1 | 1 | 0 | -1
Oc1cccc(Nc2ncnc3c2oc2ccccc23)c1 | -1 | 3 | 8.3* | 9 | 1 | 2 | 12* | 9.1*
Cc1cc(C)cc(Cn2cc(CN3CC(N4CCCCC4)CS3(=O)=O)nn2)c1 (configuration not stated) | -1 | -3 | 8.2* | 4 | -1 | x | 1 | 0
Cc1cccc2nc(-c3ccco3)c(Nc3ccc4c(c3)OCCO4)n12 | -2 | -1 | 10* | 3 | 0 | 1 | -2 | -2
CCCC1CCC(C(=O)Nn2cnc3ccccc3c2=O)CC1 (configuration not stated) | -1 | 0 | -1 | 2 | 0 | 0 | x | x
O=C(O)c1ccccc1N/N=C\c1ccnc2ccccc12 | 1 | 6.4* | 8.0* | 12* | 4 | 0 | 3 | 3
O=C(N/N=C/c1ccccn1)c1ccccc1 | -1 | 4 | 4 | 8 | 2 | -1 | x | x
S=c1[nH]c2cc(Cl)c3cccnc3c2o1 | 1 | 0 | -3 | -2 | 0 | 0 | x | x
CCN(CC)S(=O)(=O)c1cc(C(=O)OCC(=O)NC2CCCc3ccccc32)ccc1C (configuration not stated) | -1 | 0 | 11* | -3 | 0 | 0 | -3 | -1
Cc1cc(NC(=O)CSc2nc3c(sc4ccccc43)c(=O)n2CCCN2CCOCC2)n[nH]1 | -1 | 0 | 20* | 11* | -1 | 2 | 36* | -1
O=C(COC(=O)/C=C/c1ccc(Cl)cc1)NC1CC1 | 1 | 2 | 1 | 2 | 0 | -1 | x | x
O=[N+]([O-])c1ccc(C2=CSC3=NCCN23)cc1 | -1 | 0 | -1 | -1 | 0 | 2 | x | x
O=C(C1COc2ccccc2O1)N1CCn2c(nc3ccccc32)C1 (configuration not stated) | 0 | -2 | -2 | -2 | 0 | 0 | x | x
CCOC(=O)C(=O)Nc1ccccc1C(=O)Nc1ccc(OC)cc1 | -1 | 0 | 9.1* | 0 | 1 | 1 | 0 | 1
SMILES | ssDAF-12 act | hcDAF12 agonist | SMARCA2 act | hgDAF12 agonist | DAX1 inh-1 | DAX1 inh-2 | SMARCA2 act conf | GAL4-VP16 Luc
Cc1ccc(-c2noc(CSc3ccccc3)n2)cc1 | 0 | 3 | 9.3* | 12* | 3.9* | 0 | 3 | 8.2*
Cc1c(NC(=O)C2CC(c3c(F)cccc3Cl)=NO2)c(=O)n(-c2ccccc2)n1C (configuration not stated) | -2 | -3 | 8.4* | -1 | 1 | 2 | 0 | -1
CCOC(=O)C1(P(=O)(c2ccccc2)c2ccccc2)CCC1 | -1 | 1 | -2 | 1 | 0 | -1 | x | x
COc1ccc(NC(=O)c2cc(-c3ccco3)on2)c(OC)c1 | -1 | 2 | -1 | -1 | 0 | 2 | x | x
CCN(CC)S(=O)(=O)c1ccc2c(c1)oc(=O)n2CC(=O)NC1CCCCC1 | -1 | 0 | -5 | -2 | 0 | 0 | x | x
Cn1c(=O)c2c(nc(CN3CCOCC3)n2CCN2CCOCC2)n(C)c1=O | x | x | x | x | x | 2 | x | x
NC(=O)c1oc2ccc(Cl)cc2c1N | -1 | 0 | -2 | -1 | -1 | 0 | x | x
CC(=O)Nc1cccc(-c2cc(NC(C)=O)c3ncc(-c4cccc(C(C)=O)c4)n3c2)c1 | -1 | -2 | 8.9* | -2 | -2 | x | 4 | 1
Cc1ccc2nc(N3C(=O)CNC3=S)sc2c1 | 0 | 4 | 15* | 6 | 2 | x | -4 | 16*
CCN1CCN(C(=O)CCCn2c(C)c3cnn(-c4ccccc4)c(=O)c3c2C)CC1 | -1 | -1 | 0 | -1 | 0 | 1 | x | x

Assay outcomes: PubChem, The Scripps Research Institute Molecular Screening Center
